Some test systems named below: HCT-15 colon; HT29 colon; SNB-75 CNS; SNB-19 CNS; U251 CNS; PC-3 prostate; SK-MEL-5 melanoma; UACC-62 melanoma; LOX IMVI melanoma; SK-MEL-28 melanoma; SK-MEL-2 melanoma; EKVX NSCLC; SN12C renal; UO-31 renal; TK-10 renal; ACHN renal; CAKI-1 renal; A498 renal; CCRF-CEM leukemia; MOLT-4 leukemia.
Holding throughout (experiment): NCI-60 one-dose screen, 48 h (100 = growth as untreated, 0 = no growth, -100 = all killed)
What all share (conditions): 10 µM unless noted

Molecules are shown by their SMILES. This is part of a sample that, as a whole, favours compounds with a hit. Of some 83,000 tested, about 20% had one in any assay.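 Compound tested at a single concentration for 48 hours in 96-well plates; a percent growth value below 10 was scored as active.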 Unmarked numbers belong to inactive results. Calls of active or inactive are those of the source.

Our source for the growth values is PubChem BioAssay (NCI).

Turning to `O=c1ccc2nc(C(F)(F)F)nn(-c3ccccc3)c-2c1`, the growth in the assay with HCT-15 colon was -79.7% (active); in the assay on HT29 colon, -64.3% (active); in the assay with SNB-75 CNS, 86.5%; with SNB-19 CNS it was 93.5%; with U251 CNS it was 69.7%; in the assay with PC-3 prostate, 84.6%. The growth in the assay on SK-MEL-5 melanoma is 32.7%; in the assay on UACC-62 melanoma, 66.4%; with LOX IMVI melanoma it was 4.3% (active); in the assay on SK-MEL-28 melanoma, 35.7%; with SK-MEL-2 melanoma it was 78.3%; in the assay with EKVX NSCLC, 95.8%. Besides, the growth is 67.9% in the assay with SN12C renal; 24% with UO-31 renal; -98% (active) with TK-10 renal; -89% (active) in the assay on ACHN renal; 56% with CAKI-1 renal; 80% in the assay with A498 renal. The growth in the assay on CCRF-CEM leukemia was -0.269% (active); in the assay on MOLT-4 leukemia, -20.5% (active).
With `C[C@@H]1O[C@@H](O[C@@H]2C[C@H](c3ccc4c(c3O)C(=O)C3=C(C4=O)[C@@]4(O)C(=O)C[C@](C)(O)C[C@@]4(O)C=C3)O[C@H](C)[C@H]2O)C[C@H](O)[C@@H]1O`, the growth in the assay on HCT-15 colon is 98.9%; in the assay with HT29 colon, 106%; in the assay with SNB-75 CNS, 86.8%; in the assay on SNB-19 CNS, 91.8%; in the assay with U251 CNS, 97.5%; in the assay with PC-3 prostate, 90.5%. Further, the growth was 100% with SK-MEL-5 melanoma; 94.2% with UACC-62 melanoma; 91% in the assay on LOX IMVI melanoma; 113% in the assay with SK-MEL-28 melanoma; 103% with SK-MEL-2 melanoma; 102% in the assay with EKVX NSCLC. For the same compound, the growth with SN12C renal was 94.2%; with UO-31 renal, 78.9%; in the assay on TK-10 renal it was 101%; in the assay on ACHN renal it was 102%; in the assay on CAKI-1 renal it was 88.1%; with A498 renal it was 95%. Moreover, the growth is 93.8% in the assay with CCRF-CEM leukemia and 91.5% in the assay with MOLT-4 leukemia.
In the case of `Cc1cccc(NC(=O)CSc2nc3ccc([N+](=O)[O-])cc3[nH]2)c1`, the growth with HCT-15 colon was 75.1%; in the assay on HT29 colon, 90.4%; in the assay on SNB-75 CNS, 70%; in the assay on SNB-19 CNS, 80.3%; in the assay on U251 CNS, 74.5%; in the assay with PC-3 prostate, 75.1%. For the same compound, the growth with SK-MEL-5 melanoma was 52%; with UACC-62 melanoma, 42.6%; in the assay on LOX IMVI melanoma, 81.4%; in the assay on SK-MEL-28 melanoma, 80.7%; in the assay with SK-MEL-2 melanoma it was 98.5%; with EKVX NSCLC, 70.9%. Also, the growth is 80.7% in the assay on SN12C renal; 54.2% in the assay on UO-31 renal; 97.3% in the assay on TK-10 renal; 82.5% in the assay with ACHN renal; 61.4% with CAKI-1 renal; 63.5% in the assay on A498 renal. Also, the growth in the assay on CCRF-CEM leukemia was 78.4%; with MOLT-4 leukemia, 77.2%.
Consider `CCCCCCCCCCCCCCCCOC(=O)c1c(C)[nH]c(/C=C2\N=C(c3ccc[nH]3)C=C2OC)c1C`, for which the growth is 56.3% with HCT-15 colon; 13.6% in the assay on HT29 colon; 51.4% in the assay with SNB-75 CNS; 84.6% in the assay on SNB-19 CNS; 41.7% with U251 CNS; 45.6% in the assay with PC-3 prostate. The growth is -80.8% (active) in the assay with SK-MEL-5 melanoma; -15.3% (active) in the assay with UACC-62 melanoma; -83.9% (active) in the assay on LOX IMVI melanoma; 51.1% with SK-MEL-28 melanoma; -25.9% (active) in the assay with SK-MEL-2 melanoma; 68.3% in the assay on EKVX NSCLC. Besides, the growth is 55.9% in the assay with SN12C renal; 30.4% in the assay with UO-31 renal; 18.8% in the assay with TK-10 renal; 48.8% with ACHN renal; 15.4% in the assay with CAKI-1 renal; 33.9% in the assay with A498 renal. For the same compound, the values for the growth in the assay with CCRF-CEM leukemia and in the assay on MOLT-4 leukemia were 50.4% and 91.9%, respectively.
For `CCCCCn1sc(=O)n(Cc2ccc(CNC(=O)OCc3ccc4c(Cl)cc(Cl)c(O)c4n3)cc2)c1=O`, the growth in the assay on HCT-15 colon is 17.1%; in the assay on HT29 colon, 110%; with SNB-75 CNS, 82.1%; in the assay on SNB-19 CNS it was 48.6%; in the assay with U251 CNS, 39.7%; with PC-3 prostate, 61.1%. Moreover, the growth in the assay on SK-MEL-5 melanoma was 48.7%; in the assay with UACC-62 melanoma, 40.4%; in the assay on LOX IMVI melanoma it was 51.8%; in the assay with SK-MEL-28 melanoma, 56%; in the assay on SK-MEL-2 melanoma, 90.1%; in the assay with EKVX NSCLC it was 86%. In addition, the growth was 51.4% in the assay with SN12C renal; 11.6% with UO-31 renal; 68.8% with TK-10 renal; 28.9% with ACHN renal; 55% with CAKI-1 renal; 80.7% in the assay on A498 renal. For the same compound, the growth in the assay with CCRF-CEM leukemia is 34.4%; in the assay on MOLT-4 leukemia it was 31.8%.
`O=C(N/N=C/c1ccc(O)cc1O)c1ccc(Nc2ccnc(C(F)(F)F)c2)cc1`: the growth with HCT-15 colon was 39.7%; with HT29 colon, 58.6%; in the assay on SNB-75 CNS, 62.2%; in the assay on SNB-19 CNS, 32%; in the assay on U251 CNS, 24.6%; in the assay with PC-3 prostate, 50.2%. Further, the growth was 20.7% with SK-MEL-5 melanoma; 11.7% in the assay on UACC-62 melanoma; 12.9% in the assay with LOX IMVI melanoma; 60.7% with SK-MEL-28 melanoma; 73.3% in the assay with SK-MEL-2 melanoma; 41.4% with EKVX NSCLC. In addition, the growth in the assay on SN12C renal is 38.5%; in the assay with UO-31 renal it was 46.1%; in the assay with TK-10 renal, 63.3%; in the assay on ACHN renal, 37.9%; in the assay with CAKI-1 renal it was 34.9%; in the assay with A498 renal it was 74.7%. Besides, the growth in the assay on CCRF-CEM leukemia is 29.1%; in the assay on MOLT-4 leukemia, 73.7%.
With `Cc1ccc(O)c(NC(=O)c2ccc(CNc3ccnc(C(F)(F)F)c3)cc2)c1`, the growth with HCT-15 colon was 49.9%; with HT29 colon, 66.4%; with SNB-75 CNS, 72.5%; with SNB-19 CNS, 87.1%; with U251 CNS, 82.1%; with PC-3 prostate, 78.8%. For the same compound, the growth with SK-MEL-5 melanoma was 36.5%; with UACC-62 melanoma, 13.9%; in the assay on LOX IMVI melanoma it was 40.6%; with SK-MEL-28 melanoma it was 109%; in the assay with SK-MEL-2 melanoma it was 79.2%; with EKVX NSCLC it was 60.5%. Also, the growth was 46.4% with SN12C renal; 32.6% in the assay with UO-31 renal; 96.7% in the assay with TK-10 renal; 39% in the assay with ACHN renal; 41.8% in the assay with CAKI-1 renal; 80.7% with A498 renal. In addition, the growth in the assay on CCRF-CEM leukemia is 7.6% (active); in the assay with MOLT-4 leukemia, 25.1%.
